The record followed here is PubChem BioAssay.

Active and inactive are the calls of the source. Unless noted, the rule behind the calls is not given here.

The nature of assay [1]: resazurin metabolic signal in HepG2 cells – cell-based, resazurin fluorescence, 24 h, PK04 Diversity Set, profiling panel (AID 1172). Note: test concentration not given here. Particulars: HepG2 viability, higher = more signal.
Assay [2] is described as follows: budding yeast growth changes without added modifier – OD600, strain BY4716, 24 h, basal condition, primary screen (AID 1173). Particulars: S. cerevisiae BY4716 growth, OD600, 24 h; higher = more signal, called active from +8 up or from −8 down.
The nature of assay [3]: viability profiling in MM1S myeloma cells – cell-based, resazurin fluorescence, basal, 24 h, PK04 Diversity Set, profiling panel (AID 1174).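 Note: MM1S multiple myeloma cell line; test concentration not given here.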 The following applies: higher = more signal, called active from +8 up or from −8 down. For orientation: The colour change of resazurin is a common sign of viable cells or microbes.
Assay [4] has as its target Dihydroorotate dehydrogenase (quinone), mitochondrial (Plasmodium falciparum (isolate 3D7)) (UniProt Q08210). As to the kind of experiment: inhibition of P. falciparum DHODH – biochemical, C-terminal His tag, absorbance 600 nm, primary screen (AID 1175).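 Note: recombinant parasite enzyme with a five histidine tag at its C terminus; test concentration not given here.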 The following applies: PfDHODH enzyme, DCIP absorbance 600 nm; higher = more signal, called active from +8 up or from −8 down.

Assay [5] can be described thus: inhibition of PAO1 biofilm formation – strain PAO1, LB-PBS medium, absorbance 600 nm, primary screen (AID 1176). Note: test concentration not given here. Particulars: P. aeruginosa PAO1 growth/biofilm, A600, 12 h; higher = more signal.
A short description of assay [6]: growth modulation of vineyard yeast isolate – strain RM11-1a, OD600, basal, 24 h, primary screen (AID 1177).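 Note: cultures grown under basal conditions with no added stressor; test concentration not given here.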 The following applies: S. cerevisiae RM11-1a growth, OD600, 24 h; higher = more signal, called active from +8 up or from −8 down.
Assay [7] is described as follows: growth of efflux-deficient E. coli DRC39 – strain DRC39, OD650, 24 h, E. coli filamentation inducers, primary screen (AID 1178).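 Note: growth measured as culture turbidity by optical density at 650 nm; test concentration not given here.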 The following applies: E. coli DRC39 acrAB, higher = more signal, called active from +8 up or from −8 down.
The nature of assay [8]: growth of efflux-deficient E. coli DRC39 – strain DRC39, OD650, 48 h, E. coli filamentation inducers, primary screen (AID 1179).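 Note: screen aims at cell division blockers that make cells filament.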 Particulars: E. coli DRC39 delta-acrAB growth, higher = more signal, called active from +8 up or from −8 down.
Assay [9] in a line: viability profiling in RPMI8226 myeloma cells – cell-based, resazurin fluorescence, basal, 24 h, PK04 Diversity Set, profiling panel (AID 1180).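 Note: RPMI8826 multiple myeloma cell line at 5000 cells per well; test concentration not given here.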 The following applies: higher = more signal.
In assay [10] the target is E3 ubiquitin-protein ligase XIAP (Homo sapiens) (UniProt P98170). Nature of the assay: small molecules binding XIAP protein – biophysical, small-molecule microarray, fluorescence 635 nm, primary screen (AID 1181).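 Note: score merges 667 nm emission and signal to noise over triplicate slides.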 Particulars: higher = more signal.
E3 ubiquitin-protein ligase XIAP (Homo sapiens), sequence (P98170 whole entry, looked up): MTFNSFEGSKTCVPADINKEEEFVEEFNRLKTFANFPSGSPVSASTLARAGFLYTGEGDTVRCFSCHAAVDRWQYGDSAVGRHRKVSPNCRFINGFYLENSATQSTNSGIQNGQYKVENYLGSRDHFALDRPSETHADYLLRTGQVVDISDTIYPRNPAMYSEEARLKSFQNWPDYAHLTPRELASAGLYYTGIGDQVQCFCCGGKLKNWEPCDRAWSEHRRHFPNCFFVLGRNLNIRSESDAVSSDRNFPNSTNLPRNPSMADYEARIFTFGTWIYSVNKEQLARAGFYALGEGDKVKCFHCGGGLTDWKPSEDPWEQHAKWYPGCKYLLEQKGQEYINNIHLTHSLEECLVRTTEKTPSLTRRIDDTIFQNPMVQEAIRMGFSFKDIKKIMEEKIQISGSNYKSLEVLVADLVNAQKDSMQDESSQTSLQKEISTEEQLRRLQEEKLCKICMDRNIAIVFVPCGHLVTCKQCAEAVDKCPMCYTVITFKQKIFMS

Dihydroorotate dehydrogenase (quinone), mitochondrial (Plasmodium falciparum (isolate 3D7)), sequence (Q08210 whole entry, looked up): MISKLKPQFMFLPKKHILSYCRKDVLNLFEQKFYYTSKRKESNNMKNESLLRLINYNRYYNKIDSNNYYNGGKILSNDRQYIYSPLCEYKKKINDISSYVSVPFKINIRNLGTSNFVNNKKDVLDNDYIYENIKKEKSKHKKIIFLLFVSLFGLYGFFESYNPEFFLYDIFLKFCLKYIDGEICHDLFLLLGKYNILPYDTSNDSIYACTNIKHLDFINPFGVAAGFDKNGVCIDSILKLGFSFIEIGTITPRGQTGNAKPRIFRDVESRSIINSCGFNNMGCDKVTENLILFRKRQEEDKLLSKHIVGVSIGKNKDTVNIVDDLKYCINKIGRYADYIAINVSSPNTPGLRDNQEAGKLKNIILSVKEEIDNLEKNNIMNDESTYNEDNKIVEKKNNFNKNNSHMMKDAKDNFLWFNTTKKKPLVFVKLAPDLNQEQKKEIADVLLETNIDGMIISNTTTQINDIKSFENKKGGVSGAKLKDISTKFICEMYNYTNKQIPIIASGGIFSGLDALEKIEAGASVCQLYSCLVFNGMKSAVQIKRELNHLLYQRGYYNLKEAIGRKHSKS

For `CCOC(=O)[C@H](Cc1ccccc1)NC(=O)CCC1CC(OC(=O)NCc2cccc3ccccc23)CC2(CCCC(COC(=O)NCc3ccccc3)O2)O1` (stereo not given in full), the z-score in [1] was 0.466; in assay [2] it was -2.55 (inactive); in assay [3], 1.12 (inactive); in assay [5], 0.709 (inactive); in assay [6], -2.62 (inactive); in assay [7], -0.964 (inactive). Also, the values for the z-score in [8] and in assay [9] were -1.23 (inactive) and 1.03, respectively. For the same compound, the composite z-score in assay [4] was -2.79 (inactive); in assay [10], 0.171.

Take `CCOC(=O)[C@H](CC(C)C)NC(=O)CCC1CC(OC(=O)NCc2cccc3ccccc23)CC2(CCCC(COC(=O)NCCC(C)C)O2)O1` (stereo not given in full): the z-score in [1] was 0.232; in [2], -2.17 (inactive); in assay [3], 0.771 (inactive); in assay [5] it was 0.131 (inactive); in [6], -3.91 (inactive); in assay [7], -0.259 (inactive). The z-score in assay [8] is -0.457 (inactive); in [9] it was -0.286. In addition, the figures for the composite z-score in [4] and in assay [10] were -2.64 (inactive) and 0.117, respectively.

With `COc1ccc(O[C@H]2C=C[C@@H](c3ccccc3)O[C@@H]2COC(=O)CCC(C)=NOC(C)CN2CCCc3nc(C)c(C)cc32)cc1` (stereo not given in full), the z-score is 1.21 in assay [1]; -0.729 (inactive) in assay [2]; -0.317 (inactive) in [3]; -0.336 (inactive) in [5]; 1.37 (inactive) in assay [6]; 1.09 (inactive) in assay [7]. In addition, the results for the z-score in assay [8] and in [9] were 0.129 (inactive) and 0.757, respectively. Further, the composite z-score in assay [4] is -0.154 (inactive); in assay [10], -0.127.

Turning to `CCN1C(=O)[C@H]2[C@H]3[C@H](O)[C@H](O)CC(=O)[C@@H]3CC[C@H]2C1=O`, the z-score in assay [1] was -0.309; in assay [2], -0.553 (inactive); in [3] it was -0.399 (inactive); in assay [5] it was -0.72 (inactive); in [6] it was -0.162 (inactive); in assay [7], -0.307 (inactive). For the same compound, the z-score in [8] is -0.164 (inactive); in assay [9], -0.752. Moreover, the composite z-score in [4] is -0.308 (inactive); in assay [10], 0.112.

Consider `COc1cccc([C@H]2Oc3ccc(OC)cc3C(=NO[C@H](C)c3cn([C@H](CO)Cc4ccccc4)nn3)[C@@H]2O)c1`, for which the z-score is -0.26 in [1]; 0.723 (inactive) in assay [2]; -0.328 (inactive) in assay [3]; 0.417 (inactive) in assay [5]; -1.11 (inactive) in [6]; 0.753 (inactive) in assay [7]. Also, the z-score in assay [8] was 0.571 (inactive); in assay [9] it was 0.249. The composite z-score in assay [4] was -0.755 (inactive); in [10], -0.278.

For `C=Cc1ccc([C@H]2N[C@H](C(=O)O)CC[C@@H]2C)cc1`, the z-score in assay [1] is -0.869; in assay [2] it was -0.366 (inactive); in [3] it was -0.601 (inactive); in assay [5], -0.54 (inactive); in assay [6], -0.649 (inactive); in assay [7], 0.505 (inactive). Besides, the results for the z-score in assay [8] and in assay [9] were 0.296 (inactive) and -0.845, respectively. In addition, the figures for the composite z-score in assay [4] and in assay [10] were -0.13 (inactive) and -0.168, respectively.

Take `CCOC(=O)[C@H](CC(C)C)NC(=O)CCC1CC(OC(=O)NCCc2ccc(F)cc2)CC2(CCCC(COC(=O)NCC(c3ccccc3)c3ccccc3)O2)O1` (stereo not given in full): the z-score in [1] was 0.184; in assay [2], -0.227 (inactive); in [3] it was -0.345 (inactive); in assay [5], 0.013 (inactive); in [6], 0.126 (inactive); in assay [7] it was 0.113 (inactive). In addition, the results for the z-score in [8] and in [9] were -1.1 (inactive) and 0.465, respectively. The figures for the composite z-score in assay [4] and in [10] were 0.0649 (inactive) and -0.0994, respectively.

As for `COC(=O)[C@@H]1CC[C@H](C)[C@@H](c2ccc(C)cc2)N1C(=O)c1ccc(C=NO[C@H](C)c2cn([C@@H]3COC[C@H]3O)nn2)cc1`, the z-score in assay [1] is -0.324; in [2] it was -0.225 (inactive); in assay [3] it was -0.943 (inactive); in [5] it was 0.289 (inactive); in assay [6] it was 1.17 (inactive); in [7] it was 0.879 (inactive). Further, the results for the z-score in [8] and in assay [9] were 0.246 (inactive) and -0.798, respectively. For the same compound, the composite z-score in [4] is 0.0465 (inactive); in [10], 0.199.

Regarding `O=c1n(Cc2cc3c(cc2Cl)OCO3)c(=O)n2n1CC[C@@H]1C(=NOC[C@@H](O)COCc3ccco3)[C@H]3O[C@H]3[C@@H](O)[C@@H]12`, the z-score is -0.0975 in assay [1]; 0.919 (inactive) in assay [2]; -0.316 (inactive) in assay [3]; 0.471 (inactive) in [5]; 0.716 (inactive) in assay [6]; -0.133 (inactive) in assay [7]. In addition, the z-score in assay [8] is -0.527 (inactive); in [9], -0.614. Moreover, the figures for the composite z-score in [4] and in assay [10] were 0.634 (inactive) and -0.0252, respectively.

Turning to `CC(C)=CCCC(C)=CCON=C1C[C@@H](O)[C@@H](O)[C@@H]2[C@@H]3C(=O)N(C[C@@H]4CCCO4)C(=O)[C@@H]3CC[C@H]12`, the z-score was 0.164 in assay [1]; -1.72 (inactive) in [2]; -0.58 (inactive) in assay [3]; 0.295 (inactive) in [5]; 1.8 (inactive) in [6]; -0.169 (inactive) in assay [7]. For the same compound, the values for the z-score in assay [8] and in assay [9] were -0.543 (inactive) and -0.251, respectively. In addition, the composite z-score in [4] was 0.0911 (inactive); in assay [10], -0.217.

Take `CCOC(=O)[C@H](CC(C)C)NC(=O)CCC1CC(OC(=O)NCc2ccc3c(c2)OCO3)CC2(CCCC(COC(=O)NCC3CCCCC3)O2)O1` (stereo not given in full): the z-score in [1] is 0.471; in assay [2] it was 0.105 (inactive); in [3], 1.4 (inactive); in assay [5], -0.0326 (inactive); in assay [6] it was 0.494 (inactive); in assay [7] it was 0.536 (inactive). The z-score is 0.0926 (inactive) in assay [8] and 1.32 in assay [9]. The composite z-score in [4] is -0.19 (inactive); in assay [10], -0.0053.

Take `CCOC(=O)[C@H](Cc1ccccc1)NC(=O)CCC1CC(OC(=O)NCc2cccc3ccccc23)CC2(CCCC(COC(=O)NCc3cccc(C(F)(F)F)c3)O2)O1` (stereo not given in full): the z-score in assay [1] was -0.256; in assay [2] it was -0.168 (inactive); in assay [3], 0.415 (inactive); in [5], 0.675 (inactive); in [6] it was 0.473 (inactive); in assay [7] it was 0.213 (inactive). Moreover, the z-score in assay [8] is -0.215 (inactive); in [9], -0.573. In addition, the composite z-score is -0.873 (inactive) in [4] and 0.158 in [10].

With `O=C1[C@H]2[C@H]3[C@H](O)[C@H](O)CC(=NOC[C@@H](O)COCc4ccco4)[C@H]3CC[C@H]2C(=O)N1C[C@@H]1CCCO1`, the z-score in assay [1] was 0.639; in assay [2] it was 0.0107 (inactive); in assay [3], -0.324 (inactive); in assay [5], 0.07 (inactive); in assay [6], -0.0915 (inactive); in assay [7], -0.481 (inactive). In addition, the z-score in [8] is -0.467 (inactive); in assay [9], 0.15. Besides, the composite z-score in [4] was -0.199 (inactive); in assay [10], -0.217.
